38 compounds from PubChem BioAssay (NCATS) can be followed below.

Records with an inconclusive call do not appear. A call without a number means that no potency is given here. Calls of active or inactive are those of the source. The call rests on the fitted dose curve.

The test is described as follows: Primary qHTS for Vero E6 cytotoxicity: counterscreen for inhibitors of SARS-S pseudo-typed particle cell entry (AID 1479150). As to conditions: cell viability; series mostly up to 57.1 µM. In general terms: qHTS replaces the single test concentration by a dilution series.
As for `C[C@@H](C1=C(CCN(C)C)Cc2ccccc21)c1ccccn1`, the Potency entry is “inactive”.

With `C=C1C(=C/C=C2\CCC[C@]3(C)[C@@H]([C@H](C)/C=C/[C@@H](O)C4CC4)CC[C@@H]23)C[C@@H](O)C[C@@H]1O`, the Potency entry is “inactive”.

With `NC(=O)Cc1cccc(C(=O)c2ccccc2)c1N`, the Potency entry was “inactive”.

Turning to `Cc1nnc2n1-c1sc(CCc3ccc(CC(C)C)cc3)cc1C(c1ccccc1Cl)=NC2C` (stereo not drawn), the Potency result is “inactive”.

`O=C(Nc1ccccc1)OCC(CN1CCCCC1)OC(=O)Nc1ccccc1` (stereo not drawn): the Potency result was “inactive”.

For the compound `COc1ccc(CN2CCN(C(c3ccc(F)cc3)c3ccc(F)cc3)CC2)c(OC)c1OC`, the Potency result is “inactive”.

`CCOc1ccccc1C(N)=O`: the Potency entry was “inactive”.

Take `OC(CCCN1CCCCC1)(c1ccccc1)c1ccccc1`: the Potency result was “inactive”.

Take `O=C(c1ccc(F)cc1)C1CCN(CCn2c(=O)[nH]c3ccccc3c2=O)CC1`: the Potency result was “inactive”.

With `CN(Cc1cc(Br)cc(Br)c1N)C1CCCCC1`, the Potency result is “inactive”.

In the case of `CC/C(=C(/CC)c1ccc(O)cc1)c1ccc(O)cc1`, the Potency result was “inactive”.

In the case of `COC(=O)C1=C(C)NC(C)=C(C(=O)OC)C1c1ccccc1[N+](=O)[O-]`, the Potency entry was “inactive”.

In the case of `Nc1c(NC/C=C\COc2cc(CN3CCCCC3)ccn2)c(=O)c1=O`, the Potency result is “inactive”.

As to `CN(C)CCC(c1ccccc1)c1ccccn1` (stereo not drawn), the Potency result is “inactive”.

As to `NS(=O)(=O)c1cc2c(cc1Cl)CN(C1CCCCC1)C2=O`, the Potency result is “inactive”.

As for `Clc1ccc(C(Cn2ccnc2)OCc2c(Cl)cccc2Cl)c(Cl)c1` (stereo not drawn), the Potency entry is “inactive”.

With `COC(=O)C1=C(C)NC(C)=C(C(=O)OC(C)(C)CN(C)CCC(c2ccccc2)c2ccccc2)C1c1cccc([N+](=O)[O-])c1` (stereo not drawn), the Potency entry was “inactive”.

With `COC(=O)C1=C(C)NC(C)=C(C(=O)OCCN2CCN(C(c3ccccc3)c3ccccc3)CC2)C1c1cccc([N+](=O)[O-])c1` (stereo not drawn), the Potency result is “inactive”.

Turning to `CC(C)C[C@@H]1[C@H](c2ccccc2)OC(=O)N1CCCN1CCCCCC1`, the Potency entry is “inactive”.

Regarding `CN1CCN(c2c(F)cc3c(=O)c(C(=O)O)cn(CCF)c3c2F)CC1`, the Potency entry is “inactive”.

For `CN(C)CCOc1ccccc1Cc1ccccc1`, the Potency entry was “inactive”.

On to `CN(C)[C@@H](CCOc1cccc2ccccc12)c1ccccc1`, for which the Potency entry was “inactive”.

With `N#C/C(=C1/SC[C@@H](c2ccc(Cl)cc2Cl)S1)n1ccnc1`, the Potency entry is “inactive”.

In the case of `O[C@@H](COc1cccc2ncccc12)CN1CCN(C2c3ccccc3[C@@H]3[C@H](c4ccccc42)C3(F)F)CC1` (stereo partly drawn), the Potency result is “inactive”.

For the compound `NC(=NCCCCCCN=C(N)/N=C(\N)Nc1ccc(Cl)cc1)/N=C(\N)Nc1ccc(Cl)cc1`, the Potency result was “inactive”.

As for `CN(C)CCOC(c1ccccc1)c1ccc(Br)cc1` (stereo not drawn), the Potency entry is “inactive”.

With `Cc1cc(C(C)(C)C)cc(C)c1CC1=NCCN1`, the Potency result is “inactive”.

Turning to `C#C[C@]1(O)CC[C@H]2[C@@H]3CCC4=CC(=O)CCC4=C3C=C[C@@]21CC`, the Potency entry is “inactive”.

Consider `CCCCN(CCCC)CC(O)c1cc(Cl)cc2c1-c1ccc(Cl)cc1/C2=C/c1ccc(Cl)cc1` (stereo not drawn), for which the Potency entry was “inactive”.

`CCCCNc1ccc(C(=O)OCCN(CC)CC)cc1`: the Potency entry is “inactive”.

Turning to `CN1CCC(=C2c3ccccc3CCc3sccc32)CC1`, the Potency entry is “inactive”.

Take `COc1ccc(C(Cl)=C(c2ccc(OC)cc2)c2ccc(OC)cc2)cc1`: the Potency result is “inactive”.

Consider `CN(C)CCCOc1nn(Cc2ccccc2)c2ccccc12`, for which the Potency result was “inactive”.

Regarding `CCN(CC)CCOc1ccccc1C(=O)CCc1ccccc1`, the Potency entry was “inactive”.

As to `CC(=O)O[C@]1(C(C)=O)CC[C@H]2[C@@H]3C=C(Cl)C4=CC(=O)CC[C@]4(C)[C@H]3CC[C@@]21C`, the Potency entry is “inactive”.

`COCCOC(=O)C1=C(C)NC(C)=C(C(=O)OC/C=C/c2ccccc2)C1c1cccc([N+](=O)[O-])c1` (stereo not drawn): the Potency entry is “inactive”.

Turning to `CCCCCCCCCCCCOS(=O)(=O)O`, the Potency result was “inactive”.

For `O=C(O)c1ccccc1Nc1cc(Cl)ccc1C(=O)O`, the Potency entry was “inactive”.
